Experiment [1] can be described thus: A CellTox Green Cytotoxicity Assay to monitor cytotoxicity in HepG2 cells - 8 hour (AID 1224890). Further: nearly all actives have a fitted effect of over 45% in size. In a few lines: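 Nonlytic assay: viable cells exclude the dye, so fluorescence scales with cell death. HepG2 at 600 cells/well, compounds added after 5 h, signal read across 40 h.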
Experiment [2] is described as follows: qHTS assay to identify small molecule antagonists of the estrogen receptor alpha (ER-alpha) signaling pathway using the BG1 cell line in the presence of 0.1 nM 17-beta-estradiol - cell viability counter screen (AID 1259241). Further: nearly all actives have a fitted effect of over 40% in size. In a few lines:
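VM7Luc4E2 cells (endogenous full-length ER-alpha, 4xERE-luciferase), cultured 5 days in charcoal-stripped serum, exposed to compounds with 0.1 nM 17beta-estradiol (final) for 22 hr at 37C. Viability read in same wells as live-cell protease fluorescence after 30 min.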
In general terms: Quantitative high-throughput screening tests each substance at several concentrations.

Experiment [3] can be described thus: qHTS assay to identify small molecule antagonists of the androgen receptor (AR) signaling pathway using the MDA cell line in the presence of 0.5 nM R1881 - cell viability counter screen (AID 1259242). Further: nearly all actives have a fitted effect of over 45% in size. In a few lines:
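R1881 at 0.5 nM final stimulated MDA-kb2 cells during 16 hr compound treatment at 37C. Cytotoxicity read: CellTiter-Fluor fluorescence after 30 min.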

Experiment [4] concerns the target Androgen receptor (Homo sapiens) (UniProt P10275). The experiment is described as follows: qHTS assay to identify small molecule antagonists of the androgen receptor (AR) signaling pathway using the MDA cell line in the presence of 0.5 nM R1881 (AID 1259243). Further: nearly all actives have a fitted effect of over 50% in size. In a few lines: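 We exposed MDA-kb2 cells to compounds under 0.5 nM R1881 stimulation for 16 hr at 37C and quantified MMTV-driven luciferase by luminescence.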

Experiment [5] has as its target Estrogen receptor (Homo sapiens) (UniProt P03372). The experiment is described as follows: qHTS assay to identify small molecule antagonists of the estrogen receptor alpha (ER-alpha) signaling pathway using the BG1 cell line in the presence of 0.1 nM 17-beta-estradiol (AID 1259244). Further: nearly all actives have a fitted effect of over 50% in size. Further: potency means the concentration at half of the fitted maximal effect. Summed up: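 VM7Luc4E2; 4xERE-luciferase; 0.1 nM E2 final; 22 h co-incubation, 37C; ONE-Glo luminescence after 30 min at room temperature.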

Experiment [6] in a line: qHTS assay to identify small molecule HDAC inhibitors (AID 1259364). Further: potency means the concentration at half of the fitted maximal effect.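 Further: wild-type HCT-116 cells with endogenous class I/II HDAC activity; nearly all actives have a fitted effect of over 45% in size.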 Summed up: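 Relative class I and II HDAC activity is taken from the luminogenic signal in HCT-116 cells, with compound exposure 2 hr and reagent development 30 min at room temperature.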
The nature of experiment [7]: qHTS assay to identify small molecule HDAC inhibitors - cell viability counter screen (AID 1259365). Further: series mostly up to about 92 µM; nearly all actives have a fitted effect of over 50% in size. Summed up: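 Wild-type HCT-116 cells, 1,500/well, cultured overnight, then compound-treated 2 h at 37 C. Viability measured as ATP luminescence with CellTiter-Glo after 30 min at room temperature.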
Experiment [8] is described as follows: qHTS assay to identify small molecule agonists of the sonic hedgehog signaling (Shh) pathway - cell viability counter screen (AID 1259366). Further: nearly all actives have a fitted effect of over 50% in size. Further: potency means the concentration at half of the fitted maximal effect. In a few lines:
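NIH/3T3-derived Gli1-Luc reporter cells, 2,000 per well, received compound after 4 h and were treated about 23 h at 37C. Viability measured in the same wells by CellTiter-Fluor fluorescence after 1 h.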

The nature of experiment [9]: qHTS assay to identify small molecule phospholipidosis (PLD) inducers (AID 1259344; active means well fitted curve in the direction sought with a large enough effect; an effect the other way counts as inactive or inconclusive). Summed up: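 HepG2 cells, 900/well, treated with compound plus LipidTOX Red for 24 h at 37 C; amiodarone positive and DMSO negative controls. Fixed with paraformaldehyde/Hoechst, then high-content imaging scored LipidTOX pit count and integrated intensity per well and per cell.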
Experiment [10] can be described thus: qHTS assay to identify small molecule antagonists of the sonic hedgehog signaling (Shh) pathway - cell viability counter screen (AID 1259367). Further: nearly all actives have a fitted effect of over 55% in size. Summed up:
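NIH/3T3-derived Gli1-Luc reporter cells, 2,000/well, plated 4 hr before compound addition, then stimulated with conditioned medium for 24 hr at 37C. Viability measured in the same wells by CellTiter-Fluor fluorescence, reagent added at 23 hr for 1 hr.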

Results on 29 molecules are retold here after PubChem BioAssay (Tox21).

Values without a mark were called inactive. Inconclusive results are not listed. Active and inactive are the calls of the source. Unless noted, the call rests on the fitted dose curve; in most records, active means well fitted curve in the direction sought with a large enough effect in the repeat runs; inconclusive means weak or mixed curves; inactive means no such curve, though single readings can be large; an effect the other way counts as inactive or inconclusive.
On the % scale 0 is the no-effect control and ±100 the full control effect.

Chain of Androgen receptor (Homo sapiens) (P10275 whole entry, looked up): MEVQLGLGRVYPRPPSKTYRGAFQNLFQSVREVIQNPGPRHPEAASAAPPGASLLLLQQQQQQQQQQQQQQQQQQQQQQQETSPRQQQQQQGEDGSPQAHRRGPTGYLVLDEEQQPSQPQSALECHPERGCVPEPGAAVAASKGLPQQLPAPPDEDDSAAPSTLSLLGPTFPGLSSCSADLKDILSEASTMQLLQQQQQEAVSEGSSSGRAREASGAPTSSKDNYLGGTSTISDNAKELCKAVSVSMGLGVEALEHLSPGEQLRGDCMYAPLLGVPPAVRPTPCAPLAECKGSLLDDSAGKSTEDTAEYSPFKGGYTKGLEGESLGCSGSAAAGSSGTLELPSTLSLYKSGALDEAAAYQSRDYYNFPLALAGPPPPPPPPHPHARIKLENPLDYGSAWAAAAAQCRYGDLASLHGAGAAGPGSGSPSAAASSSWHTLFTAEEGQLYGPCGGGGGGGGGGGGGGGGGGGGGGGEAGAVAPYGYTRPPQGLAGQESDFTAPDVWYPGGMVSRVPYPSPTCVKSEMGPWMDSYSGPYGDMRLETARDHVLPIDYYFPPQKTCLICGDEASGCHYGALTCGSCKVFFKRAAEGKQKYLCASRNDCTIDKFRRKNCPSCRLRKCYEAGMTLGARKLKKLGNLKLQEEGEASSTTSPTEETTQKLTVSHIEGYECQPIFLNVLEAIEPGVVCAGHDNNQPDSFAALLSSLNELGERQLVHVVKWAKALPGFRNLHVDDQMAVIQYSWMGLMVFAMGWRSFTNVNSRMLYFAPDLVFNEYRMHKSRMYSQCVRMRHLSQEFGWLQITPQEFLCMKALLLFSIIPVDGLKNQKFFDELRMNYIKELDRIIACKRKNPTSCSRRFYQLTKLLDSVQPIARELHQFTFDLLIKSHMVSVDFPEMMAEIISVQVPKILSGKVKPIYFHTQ
Chain of Estrogen receptor (Homo sapiens) (P03372 whole entry, looked up): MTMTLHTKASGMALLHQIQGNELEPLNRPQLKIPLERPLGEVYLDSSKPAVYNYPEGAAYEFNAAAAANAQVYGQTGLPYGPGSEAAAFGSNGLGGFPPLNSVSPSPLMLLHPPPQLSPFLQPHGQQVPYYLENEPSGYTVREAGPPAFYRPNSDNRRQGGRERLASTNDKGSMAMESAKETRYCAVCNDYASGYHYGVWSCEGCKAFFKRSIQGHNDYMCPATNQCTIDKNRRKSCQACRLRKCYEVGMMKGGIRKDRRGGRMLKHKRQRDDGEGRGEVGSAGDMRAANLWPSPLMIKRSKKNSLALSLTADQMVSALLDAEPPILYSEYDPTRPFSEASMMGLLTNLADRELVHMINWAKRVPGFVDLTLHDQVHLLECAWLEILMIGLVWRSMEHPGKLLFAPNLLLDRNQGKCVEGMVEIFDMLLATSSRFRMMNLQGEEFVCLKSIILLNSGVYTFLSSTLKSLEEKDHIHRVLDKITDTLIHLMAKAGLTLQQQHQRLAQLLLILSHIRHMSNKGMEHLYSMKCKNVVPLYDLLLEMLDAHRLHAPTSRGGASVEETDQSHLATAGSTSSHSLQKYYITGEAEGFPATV

In the case of `Cc1ccc2ccccc2c1`, the Potency entry in experiment [1], in experiment [2], in experiment [3], in [4], in [5] and in experiment [6] was “inactive” each time. In addition, the Potency result in [7] and in [8] was “inactive” throughout.

Turning to `C=CCC1([C@H](C)CCC)C(=O)NC(=O)NC1=O`, the Potency result in experiment [1], in experiment [2], in experiment [3], in experiment [5], in experiment [6] and in [7] was “inactive” each time. Moreover, the Potency result in [8] and in experiment [10] was “inactive” each time. Besides, the outcome in [9] was inactive.

For the molecule `Clc1cccc(SC2CCNCC2)n1`, the Potency result in experiment [1], in experiment [2], in experiment [3], in [5], in experiment [6] and in [7] was “inactive” each time. Further, in experiment [8], the Potency entry was “inactive”. In experiment [9], the outcome was inactive.

Turning to `CC(=O)NC1CCSC1=O` (centres undefined), the Potency entry in experiment [1], in experiment [2], in experiment [3], in [4], in experiment [5] and in experiment [6] was “inactive” throughout. The Potency entry in [7], in experiment [8] and in experiment [10] was “inactive” each time. The result in [9] was inactive.

With `ClC=C(Cl)Cl`, the Potency entry in [1], in [2], in experiment [3], in experiment [5], in [6] and in [7] was “inactive” each time. The Potency entry in experiment [8] and in [10] was “inactive” in each case. The result in experiment [9] was inactive.

Regarding `ClCc1cccc(Cl)c1`, the Potency result in experiment [1], in experiment [2], in experiment [3], in experiment [4], in [5] and in experiment [6] was “inactive” throughout. Further, the Potency result in [7] and in [10] was “inactive” throughout.

For the molecule `CC1Sc2c(C(=O)O)c(=O)c3cc(F)c(N4CCNCC4)cc3n21` (centres undefined), the Potency entry in [1], in experiment [2], in experiment [3], in experiment [4], in [5] and in experiment [6] was “inactive” in each case. In addition, the Potency result in experiment [7], in [8] and in experiment [10] was “inactive” in each case.

For the molecule `C=CC(=O)NCNC(=O)C=C`, the Potency entry in experiment [1], in experiment [2], in experiment [3], in [4], in [5] and in [7] was “inactive” in each case. In addition, the Potency entry in [10] is “inactive”. In addition, in [9], the result was inactive.

Consider `O=C(NCc1cccnc1)Nc1ccc([N+](=O)[O-])cc1`, for which the Potency result in experiment [1], in experiment [2], in [3], in [5], in experiment [6] and in experiment [7] was “inactive” in each case.

`C=C(C#N)CCC#N`: the Potency entry in experiment [1], in experiment [2], in experiment [3], in experiment [5], in [6] and in experiment [7] was “inactive” throughout. Further, the Potency entry in experiment [8] and in experiment [10] was “inactive” in each case.

As for `C=CC(=O)OCC(C)C`, the Potency result in experiment [1], in experiment [2], in experiment [3], in [5] and in experiment [7] was “inactive” throughout. Moreover, the Potency in [6] was 19.2 µM (active).

On to `O=C(CBr)Nc1ccc(Cl)cc1C(=O)c1ccccc1F`, for which the Potency result in experiment [1], in experiment [2], in experiment [3], in [5], in experiment [6] and in [7] was “inactive” throughout. Further, the Potency result in experiment [8] and in experiment [10] was “inactive” throughout.

As for `Cn1cc[n+](C)c1` (tested in a mixture with another compound), the Potency entry in experiment [1], in experiment [2], in experiment [3], in experiment [5], in experiment [6] and in [7] was “inactive” each time. The Potency result in experiment [8] and in [10] was “inactive” throughout.

As to `CNP(=O)(OC)Oc1ccc(C(C)(C)C)cc1Cl` (centres undefined), the Potency result in [1], in experiment [2], in experiment [3], in [5], in experiment [6] and in experiment [7] was “inactive” in each case. In experiment [8], the Potency entry was “inactive”.

Regarding `CC(Cl)C(C)Cl` (centres undefined), the Potency entry in [1], in experiment [2], in [3], in [5], in experiment [6] and in [7] was “inactive” throughout. Further, in experiment [8], the Potency entry is “inactive”.

In the case of `C[C@H]1CNCCc2ccc(Cl)cc21`, the Potency entry in [1], in [2], in [3], in experiment [5], in experiment [6] and in [7] was “inactive” throughout. The Potency entry in experiment [8] and in experiment [10] was “inactive” throughout. In addition, the PLD induction in [9] is 0.0663% [at 7.66 µM].

Regarding `COC(=O)C(C)N(C(=O)Cc1ccccc1)c1c(C)cccc1C` (centres undefined), the Potency entry in [1], in experiment [2], in experiment [3], in [5], in [6] and in [7] was “inactive” throughout. Moreover, the Potency entry in experiment [8] and in [10] was “inactive” throughout.

Take `NC(=O)C(Cl)(Cl)Cl`: the Potency result in experiment [1], in [2], in [3], in experiment [5], in experiment [6] and in experiment [7] was “inactive” each time. For the same molecule, the Potency result in experiment [8] was “inactive”.

On to `C=CC(=O)OCCCCO`, for which the Potency result in [1], in experiment [2], in experiment [3], in [5], in [6] and in experiment [7] was “inactive” throughout. Also, in experiment [8], the Potency is 61.1 µM (active).

Turning to `O=C1NCN(c2ccccc2)C12CCN(CCCOc1ccc(F)cc1)CC2`, the Potency result in experiment [1], in experiment [2], in experiment [3], in experiment [6], in experiment [7] and in [10] was “inactive” each time. Moreover, the Potency in experiment [5] is 7.5 µM (active). In addition, in [9], the molecule was classed as inactive.

In the case of `CC(Cl)Cl`, the Potency result in experiment [1], in [2], in experiment [3], in experiment [5], in experiment [6] and in experiment [7] was “inactive” in each case.

With `ClCc1ccccc1`, the Potency result in [1], in experiment [2], in experiment [3], in experiment [5], in [6] and in experiment [7] was “inactive” in each case. Also, the Potency entry in experiment [8] is “inactive”.

For `CCOc1nc(F)cc2nc(S(=O)(=O)Nc3c(Cl)cccc3Cl)nn12`, the Potency result in experiment [1], in [2], in experiment [3], in experiment [5], in experiment [6] and in experiment [7] was “inactive” each time.

Regarding `ClCC(Br)CBr` (centres undefined), the Potency entry in experiment [1], in experiment [2], in experiment [3], in [5], in experiment [6] and in experiment [7] was “inactive” throughout. For the same molecule, the Potency entry in experiment [8] was “inactive”.

For `O=C(CBr)c1ccccc1`, the Potency result in experiment [1], in [2], in [3], in experiment [5], in experiment [6] and in experiment [7] was “inactive” in each case. Further, the Potency result in [8] is “inactive”.

Regarding `COc1cc(Cl)c(OC)cc1Cl`, the Potency entry in experiment [1], in experiment [2], in experiment [3], in experiment [5], in experiment [6] and in [7] was “inactive” each time. Further, the Potency entry in experiment [8] and in [10] was “inactive” each time.

As for `Cn1sc(Cl)cc1=O`, the Potency result in [1], in experiment [2], in [3], in experiment [5], in experiment [6] and in experiment [7] was “inactive” throughout. Also, the Potency result in [10] was “inactive”. Further, the molecule was called inactive in [9].

Regarding `OCCCBr`, the Potency result in [1], in experiment [2], in [3], in experiment [5], in experiment [6] and in experiment [7] was “inactive” in each case. The Potency result in experiment [8] and in experiment [10] was “inactive” throughout. The molecule was called inactive in experiment [9].

As for `CCOP(=S)(Oc1ccc([N+](=O)[O-])cc1)c1ccccc1` (centres undefined), the Potency result in [1], in [2], in experiment [3], in [5], in experiment [6] and in experiment [7] was “inactive” each time. The Potency entry in [8] and in [10] was “inactive” each time.
